This is a sample that favours compounds with a hit; in the whole collection about 4.8% have one here.
DAX1 inh-1 – DAX1 (NR0B1) inhibitors on StAR promoter, primary screen, cell-based, luminescence, SF-1 (NR5A1), full-length DAX-1. HEK293T StAR-luciferase reporter, SF-1/DAX-1 repression relief. inhibition, % at 6.8 µM. actives 1.1% (n = 370,000);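 active = inhibition above the mean over all tested compounds plus 3 SD, cut at about 3.6% in these data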;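 note: 0% = DAX-1 cells with DMSO and 100% = cells lacking DAX-1 with DMSO; higher inhibition means more luminescence from relief of DAX-1 repression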
ssDAF12 agonist – S. stercoralis DAF-12 nuclear receptor activators, primary screen, cell-based, luminescence, HEK293, GRIP1 co-expression, lit1-tk-luc; Nuclear hormone receptor DAF-12 (Strongyloides stercoralis); HEK293 ssDAF-12/GRIP1 lit1-tk-luc reporter; % of 3 µM dafachronic acid response; activation, % at 6.8 µM; actives 1% (n = 370,000); AID 652126, 2013;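 active = activation above the mean over all tested compounds plus 3 SD, cut at about 0.9% in these data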;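 note: 0% = DMSO-only wells and 100% = 3 µM delta7-dafachronic acid wells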
hcDAF-12 act – H. contortus DAF-12 nuclear receptor activators, primary screen, cell-based, luminescence, HEK293, lit1-tk-luc reporter; HEK293 hcDAF-12 lit1-tk-luc reporter; 0% DMSO, 100% Δ7-dafachronic acid; activation, % at 6.8 µM; actives 1.4% (n = 370,000);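 active = activation above the mean of all tested compounds plus 3 SD, cut at about 5.5% in these data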;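 note: 100% = response to 3 µM Δ7-dafachronic acid high control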
SMARCA2 activ – SMARCA2 (BRM) function activators, primary screen, cell-based, luminescence, high throughput. MG213 cells, MMTV-luciferase reporter, dexamethasone, overnight. activation, % at 9.1 µM. actives 1% (n = 370,000). AID 652017, 2013; in the data active = activation above about 7.8%;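 note: 0% = vehicle wells and 100% = reference activator wells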
hgDAF-12 ag – H. glycines DAF-12 receptor agonists, primary screen, cell-based, luminescence, HEK293, GAL4 fusion, UAS-luciferase | HEK293 GAL4-hgDAF12 UAS-luciferase reporter, agonist luminescence; normalized to butyrate control | actives 1.8% (n = 370,000) | Nuclear hormone receptor DAF-12 (Heterodera glycines), GAL4 fusion | AID 687014, 2013 | activation, % at 6.8 µM;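 active = activation above a cutoff set at the mean of all screened compounds plus 3 SD, cut at about 10% in these data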;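 note: 0% = DMSO wells and 100% = sodium butyrate wells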
DAX1 inh-2 – DAX1 (NR0B1) inhibitors, primary screen, cell-based, HEK293, Gal4-DAX1, luciferase luminescence. inhibition, % at 6.75 µM. actives 0.99% (n = 340,000). AID 504766, 2011. HEK293 Gal4-DAX1 luciferase reporter;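 active = inhibition above the mean over all tested compounds plus 3 SD, cut at about 4.2% in these data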;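 note: 0% = DAX1-transfected cells with DMSO and 100% = empty-vector control cells with DMSO; inhibition shows as a rise in luminescence from relieved DAX1 repression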
Target sequence (P51843 207-470 limits assumed): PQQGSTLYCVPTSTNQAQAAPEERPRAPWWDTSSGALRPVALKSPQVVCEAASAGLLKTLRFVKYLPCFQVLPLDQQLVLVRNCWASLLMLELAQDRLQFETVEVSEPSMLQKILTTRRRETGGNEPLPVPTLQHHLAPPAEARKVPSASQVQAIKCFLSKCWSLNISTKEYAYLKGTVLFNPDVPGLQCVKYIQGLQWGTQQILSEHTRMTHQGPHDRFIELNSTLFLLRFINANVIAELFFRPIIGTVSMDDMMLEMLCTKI
* hit, by the source's call; / = no result given.

SMILES	DAX1 inh-1	ssDAF12 agonist	hcDAF-12 act	SMARCA2 activ	hgDAF-12 ag	DAX1 inh-2
CCc1ccc(Nc2ncnc3nc[nH]c23)cc1	3	0	4	5	12*	5.3*
Cc1ccc(NC(=O)CSc2nnc(-c3cccnc3)o2)c(C)c1	1	-1	0	-1	-1	4.4*
Cc1cc2nc(-c3cccc(Br)c3)c(Cc3ccsc3)n2c(C)c1Br	-1	0	3	-2	0	/
c1cncc(-c2nc3ccccc3[nH]2)c1	1	-1	3	-2	5	1
CN(C)C(=O)N1CCN(C(=O)[C@H]2O[C@@H](n3ccc(N)nc3=O)[C@H](O)[C@@H]2O)CC1	0	-1	0	2	4	/
O=C(NCC(O)CN1CCOCC1)c1ccc([N+](=O)[O-])cc1 (stereo unspecified)	0	-1	-2	2	-3	6.2*
Cc1nc(NC(=O)CSc2nnc(C3CC3)n2C)sc1C(=O)N(C)C	2	-1	2	-1	1	1
COc1ccc(NC(=O)CCCc2ccccc2)cc1OC	1	0	0	5	9	4.2*
COc1ccc(S[C@]2(C(=O)NC(C)C)CC(=O)N[C@@H]2c2ccc(OC)cc2)cc1	0	-1	1	-3	0	/
Cc1ccc(Nc2nc(CSc3nnnn3-c3ccccc3)cs2)cc1	-1	-1	-2	-3	-2	-2
O=C(Nc1ccc(N2CCN(c3ccccc3)CC2)c(F)c1)C1CC1	1	0	5.8*	-3	1	1
O=C(OCc1ccccc1)N(CCCCN(CCCNCc1ccccc1)C(=O)OCc1ccccc1)CCCNCc1ccccc1	0	-1	1	3	-1	1
CC1CCCC(C)N1/N=C/c1ccc(O)c(O)c1 (stereo unspecified)	0	-1	0	0	-1	1
COCC1CCCN(C(=O)c2cc(COc3ccc(C(C)=O)cc3)on2)C1 (stereo unspecified)	4.2*	-1	5.7*	3	10	1
Nc1ccc2oc3ccc(N)cc3c(=O)c2c1	4.2*	1	5.6*	2	11*	0
CCCCNC(=O)C[C@H]1C[C@@]2(C(=O)OC)C(=C[C@H](C(C)(C)C)O[C@@H]2C)N(Cc2ccccc2)C1=O	-1	-1	1	-5	1	/
COc1cccc(NC(=O)N(C)C[C@H]2OCc3ccccc3-c3c(n(C)c4ccccc34)C(=O)N([C@H](C)CO)C[C@H]2C)c1	-1	-1	-2	-4	-4	/
COc1ccc(C(=O)CSc2nnc(-c3ccc(C)cc3)o2)cc1	0	-1	0	-2	1	1
O=C(Nc1cc(Oc2ccc(Cl)cc2)cc([N+](=O)[O-])c1)c1ccco1	0	-1	5.6*	-2	-2	-1
CC(C)CC(NC(=O)OCc1ccccc1)C(=O)NCC(=O)NCC(=O)OCc1ccccc1 (stereo unspecified)	2	-2	-1	-2	-2	/
Nc1n[nH]c(N)c1N=Nc1ccc2c(c1)OCO2	1	-1	2	6	9	4.8*
COc1ccc(-c2nc3c4ccccc4ccn3c2Cc2cccc(Cl)c2)cc1OC	-1	1.1*	5	0	4	/
CC(=O)O/C(=C\c1cn(C(C)=O)c2ccccc12)C(=O)O	1	0	4	-3	-2	1
CC(C)N(C)c1ncnc2c1ncn2[C@H]1CN(Cc2cccnc2)C[C@@H](CO)O1	-1	8.1*	-1	-1	-1	/
O=c1c2ccccc2sc2ccc(Cl)cc12	0	-2	0	2	5	1
SMILES	DAX1 inh-1	ssDAF12 agonist	hcDAF-12 act	SMARCA2 activ	hgDAF-12 ag	DAX1 inh-2
CCC(=O)Nc1nnc(Cc2ccccc2)s1	0	-1	0	6	-1	1
Cc1ccccc1C(=O)Nc1cc(S(=O)(=O)N2CCCCC2)ccc1N1CCN(C)CC1	0	0	1	-2	-2	5.0*
Cc1cc2nc(-c3ccccc3)c(Cc3cccc(Cl)c3)n2c(C)c1Br	1	0	3	-3	11*	/
O=C(Cc1ccccc1[N+](=O)[O-])N1CCc2ccccc2C1	1	1.1*	4	1	11*	0
O=C(O)c1ccc(-n2nnnc2Oc2ccccc2C(=O)N2CCOCC2)cc1	-1	-1	-1	2	0	4.9*
NS(=O)(=O)c1ccc(NC(=O)c2cccc3ccccc23)cc1	0	-2	0	0	1	2
CN1CCN(Cc2cc(Cl)c3cccnc3c2OC(=O)c2cccs2)CC1	0	-1	2	0	-1	0
CC(/C=C\C=C\c1ccccc1)=N\NC(=O)c1cncc(Br)c1	0	0	0	1	1	0
C[C@H]1[C@H](NC(=O)c2cccc(C(F)(F)F)c2)CC[C@@]23CCCN2C(=O)CCC[C@@H]13	/	-2	0	/	-4	/
Cc1ccc(Nc2ncccc2C(=O)NCc2cccs2)c(C)c1	0	0	1	-1	-3	-1
CCCCCn1nnc2c(=O)oc3ccccc3c21	0	1.1*	-1	0	-2	0
S=C(Nc1ccccn1)c1ccccn1	1	0	4	7.8*	4	1
CCCCNS(=O)(=O)c1ccc(NC(=O)Cc2ccccc2[N+](=O)[O-])cc1	-1	2.0*	1	-1	0	0

Screening results (PubChem BioAssay)
